Most compounds without a hit are left out; they make up all but 2.4% or so of the library.
Pol eta inh-1 – DNA polymerase eta (human) inhibition; Q9Y253; recombinant Pol eta, fluorescent DNA replication assay; Potency, µM (titrated, usually from 114 µM), without a hit: top-dose activity change, negative = inhibition, actives largely listed as inhibitors; 390,000 compounds, 1.2% hits; AID 588591; note: potency is the fitted concentration of half-maximal effect; % is set by controls: 0 for no effect and ±100 for the full control effect
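Pol eta (10 nM) was preincubated with compounds for 15 min at room temperature, after which fluorescent replication substrate (50 nM final) was added to start the reaction. Fluorescence was read kinetically at 0 and 10 min.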
Pol beta inh – blocks human DNA polymerase beta activity; Potency, µM (titrated, usually from 114 µM), without a hit: at the top dose activity change, negative = inhibition, actives largely listed as inhibitors; P06746; 340,000 compounds, 1.3% hits; Pol beta primer extension/strand displacement, fluorescence kinetic; AID 485314; note: potency is the fitted concentration of half-maximal effect; % is set by controls: 0 for no effect and ±100 for the full control effect
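Curves were derived by four-parameter Hill fits of normalized qHTS data. The kinetic fluorescent primer-extension read was taken at 0 and 10 min after 50 nM substrate, following a 15 min room-temperature preincubation of 10 nM enzyme with compounds.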
WRN inhibitor – inhibitors of human WRN helicase; Q14191; WRN helicase unwinding, fluorescent forked duplex, kinetic; Potency, µM (top dose mostly 114 µM), for the others: top-dose activity change, negative = inhibition, usual class: inhibitors; 360,000 compounds, 0.46% hits; note: potency is the fitted concentration of half-maximal effect; % is set by controls: 0 for no effect and ±100 for the full control effect; nearly all actives have a fitted effect of over 55% in size
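Kinetic fluorescence helicase assay: unwinding of a quenched forked DNA duplex (100 nM final) with 2 mM ATP final raises red fluorescence (525/598 nm). Compounds sat 15 min at room temperature with 20 nM WRN beforehand.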
Pol kappa inh-1 – inhibitors of human DNA polymerase kappa | Q9UBT6 | purified Pol kappa, fluorescent DNA synthesis assay, 10 min | Potency, µM (highest dose often 107 µM), for the others: top-dose activity, negative = inhibition, actives largely listed as inhibitors | 400,000 compounds, 0.53% hits; note: potency is the fitted concentration of half-maximal effect; % is set by controls: 0 for no effect and ±100 for the full control effect
Target sequence (Q9UBT6 whole entry, looked up): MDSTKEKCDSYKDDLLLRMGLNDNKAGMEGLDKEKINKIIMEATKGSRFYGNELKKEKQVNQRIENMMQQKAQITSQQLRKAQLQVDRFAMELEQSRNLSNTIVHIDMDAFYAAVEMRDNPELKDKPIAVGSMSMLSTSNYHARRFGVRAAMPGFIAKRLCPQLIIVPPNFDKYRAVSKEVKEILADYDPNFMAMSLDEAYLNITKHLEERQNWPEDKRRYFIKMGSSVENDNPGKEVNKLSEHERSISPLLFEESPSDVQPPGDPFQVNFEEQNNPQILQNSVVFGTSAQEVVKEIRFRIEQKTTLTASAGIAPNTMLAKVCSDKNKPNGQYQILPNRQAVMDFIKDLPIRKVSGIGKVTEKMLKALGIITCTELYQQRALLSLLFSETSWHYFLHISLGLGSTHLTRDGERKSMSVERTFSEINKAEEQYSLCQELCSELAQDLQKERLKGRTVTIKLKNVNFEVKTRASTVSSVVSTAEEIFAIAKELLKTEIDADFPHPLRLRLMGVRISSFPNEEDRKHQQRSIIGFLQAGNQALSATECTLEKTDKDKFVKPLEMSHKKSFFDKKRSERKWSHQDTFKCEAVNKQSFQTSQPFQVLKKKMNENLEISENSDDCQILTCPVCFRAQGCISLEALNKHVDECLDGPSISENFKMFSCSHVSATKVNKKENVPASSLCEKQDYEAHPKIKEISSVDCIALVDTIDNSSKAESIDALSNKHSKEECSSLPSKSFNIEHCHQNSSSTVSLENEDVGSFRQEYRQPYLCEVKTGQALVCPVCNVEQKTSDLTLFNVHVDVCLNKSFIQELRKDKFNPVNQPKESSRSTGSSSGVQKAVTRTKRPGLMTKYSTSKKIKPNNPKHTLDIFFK
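50 nM final substrate added after 15 min RT preincubation of 10 nM Pol kappa with compound; fluorescence read at 0 and 10 min.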
FEN1 inhibitor – inhibitors of human flap endonuclease 1 | Recombinant FEN1 flap cleavage, fluorescence, 15 min | AID 588795 | Potency, µM (top dose mostly 114 µM), for inactives: top-dose activity change, negative = inhibition, most hits filed as inhibitors | P39748 | 390,000 compounds, 0.35% hits; note: potency is the fitted concentration of half-maximal effect; % is set by controls: 0 for no effect and ±100 for the full control effect; nearly all actives have a fitted effect of over 65% in size
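FEN1 at 10 nM preincubated with compounds 15 min at room temperature, then flap DNA substrate added at 50 nM final. Signal read at 0 and 15 min; concentration-response fitted with four-parameter Hill equation.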
Pol iota inh – blocks human DNA polymerase iota activity; Q9UNA4; Pol iota fluorescent replication assay, 10 min; Potency, µM (top dose mostly 115 µM), without a hit: at the highest dose activity, negative = inhibition, most hits filed as inhibitors; 390,000 compounds, 1% hits; AID 588590; note: potency is the fitted concentration of half-maximal effect
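Fluorescent replication assay read twice, at 0 min and 10 min after adding 50 nM (final) substrate. Enzyme (10 nM) and compounds were first incubated 15 min at room temperature; enzyme-free buffer wells were negative controls.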
PGK validate – blocks T. brucei phosphoglycerate kinase; 500 compounds, 79% hits; AID 686980; shares compounds with Pol kappa inh-1; TbPGK coupled GAPDH assay, Kinase-Glo luminescence; Potency, µM (titrated, usually from 57.5 µM), without a hit: at the highest dose activity change, negative = inhibition, usual class: inhibitors; note: potency is the fitted concentration of half-maximal effect; % is set by controls: 0 for no effect and ±100 for the full control effect; nearly all actives have a fitted effect of over 65% in size
Pol iota confirm – Inhibitors of human DNA polymerase iota, confirmation; Pol iota primer extension, TAMRA/BHQ fluorescence; 1,500 compounds, 77% hits; shares compounds with Pol kappa inh-1; Potency, µM, actives largely listed as inhibitors; note: potency is the fitted concentration of half-maximal effect
GALK inh confirm – galactokinase (human) inhibition, confirmation. shares compounds with Pol eta inh-1. purified GALK, Kinase-Glo ATP depletion luminescence. Potency, µM (titrated, usually from 115 µM), for inactives: at the highest dose activity, negative = inhibition, most hits filed as inhibitors. 150 compounds, 70% hits
Redox cycling – counter-screen for GALK inhibitors: redox cycling H2O2 generation; shares compounds with Pol eta inh-1; Phenol red-HRP H2O2 redox cycling, absorbance 600 nm; Potency, µM (titrated, usually from 115 µM), without a hit: at the highest dose activity change, negative = H2O2 signal, actives largely listed as inhibitors; 150 compounds, 40% hits; AID 2035
HEK293 tox – reduces HEK-293 cell viability in GALK counter-screen | shares compounds with Pol eta inh-1 | HEK-293 viability, ATP luminescence (CellTiter-Glo), 24/48 h | Potency, µM (doses to about 46.1 µM), inactives show top-dose activity change, negative = cytotoxicity, usual class: inhibitors | 170 compounds, 10% hits; note: potency is the fitted concentration of half-maximal effect; % is set by controls: 0 for no effect and ±100 for the full control effect
Pol kappa inh-2 – confirmation of human DNA polymerase kappa inhibitors; shares compounds with Pol eta inh-1; purified Pol-kappa, fluorescent strand-displacement substrate; Potency, µM, most hits filed as inhibitors; 920 compounds, 76% hits; note: potency is the fitted concentration of half-maximal effect
Pol eta inh-2 – confirmation of human DNA polymerase eta inhibitors; 2,600 compounds, 64% hits; AID 720502; shares compounds with Pol eta inh-1; Potency, µM, usual class: inhibitors; Pol eta primer extension, TAMRA/BHQ fluorescence, 10 min; note: potency is the fitted concentration of half-maximal effect
Active calls of the source: *; ? = inconclusive; . = no result given; [ ] = another dose, or the depositor's remark. Calls come from the whole dose curve; as a rule, active = well fitted curve in the direction sought with a large enough effect; inconclusive = small, poorly fitted or top-dose-only effect, or another doubt; inactive = no such curve, though single readings can be large; an effect the other way counts as inactive or inconclusive.

SMILES | Pol eta inh-1 | Pol beta inh | WRN inhibitor | Pol kappa inh-1 | FEN1 inhibitor | Pol iota inh | Pol iota confirm | Pol eta inh-2 | others
O=S(=O)(c1ccccc1F)N1CCN(c2nc(-c3cccs3)nc3ccccc23)CC1 | . | . | . | 2% | -11% | 37% | . | .
CC(=O)Nc1cc(O)c2nonc2c1O | . | . | . | -14% | ? | -92% | . | .
CCN(CC)S(=O)(=O)c1ccc2c(c1)N(CC(=O)Nc1cccc(C)c1C)C(=O)C1CCCN21 (stereo unspecified) | -14% | -3% | . | -14% | -3% | -4% | . | .
Cn1nc(-c2ccc(Cl)cc2)nc2c(=O)n(C)c(=O)nc1-2 | . | ? | . | -11% | -21% | -89% | 1.2* | 1.1* | GALK inh confirm=1.2µM*;Redox cycling=1.1µM*;HEK293 tox=14µM*
CC(=O)n1cc(N(C(=O)CCl)c2ccc(Cl)cc2)c2ccccc21 | 28µM* | 15% | -13% | -15% | 0% | ? | . | ?
CC(=O)c1cccc(OCC(=O)N(C)CC(=O)NCc2ccco2)c1 | 3.2µM* | . | ? | 35µM* | ? | 7.9µM* | 15* | 5.4* | PGK validate=3.3µM*;Pol kappa inh-2=19*
Cc1c(C(=O)N2CCCC2)sc(NC(=O)c2ccc(Cl)cc2)c1C#N | 5% | 59% | -14% | 2% | -2% | 0% | . | . | GALK inh confirm=?;Redox cycling=-1%;HEK293 tox=-16%
Cc1nc2ccccn2c1C(=O)N/N=C/c1ccc([N+](=O)[O-])o1 | 7.9µM* | 32µM* | ? | 50µM* | ? | 11µM* | 60* | 34*
O=C1CCCC(O)=C1N=Nc1cccc(C(=O)O)c1 | 10µM* | 10µM* | ? | 50µM* | ? | 14µM* | 34* | 27*
C/C=C(\C=C\[C@@H](C)C/C=C/CC/C=C/C=C\C[C@@H](OC)/C(C)=C\C=C(C)C)CC(=O)O | . | . | . | 11%[60.1 µM] | . | . | . | .
CCCCNC(=O)CCCn1c(=O)c2ccccc2n(Cc2cccc(Cl)c2)c1=O | -10% | 10% | . | -13% | 17% | -2% | . | .
C/C(=C\C=C(C#N)C#N)c1cc(C#N)c(N)o1 | ? | 8.9µM* | 89µM* | ? | 56µM* | ? | ? | 43*
CC(C)CC(CSc1ccc(Br)cc1)N1CCN(C)CCC1=O (stereo unspecified) | . | . | . | 13% | -4% | 31% | . | .
Cc1ccc(-c2ccc(/C=N/N=C3/NC(=O)C(CC(=O)O)S3)o2)c([N+](=O)[O-])c1 (stereo unspecified) | ? | 5% | -9% | -9% | -15% | 6% | . | .
O=C(COC(=O)c1ccccc1O)Nc1ncc(Cl)cc1Cl | 18µM* | 6% | ? | 35µM* | ? | 40µM* | ? | 27*
COc1ccc(C(=O)O/N=C(\N)c2ccccn2)cc1 | -17% | 0% | 4% | 10% | 0% | 23% | . | . | PGK validate=5.2µM*
COc1cc(/C=C2/C(=N)N3C(=NC2=O)SN=C3S(C)(=O)=O)ccc1OS(=O)(=O)c1ccc(C)cc1 | 79µM* | ? | ? | -28% | -20% | ? | ? | 30*
CCOCCCNC(=O)c1c(NC(=O)c2nc(SCC)ncc2Cl)sc2c1CCCC2 | . | . | . | 0% | 14% | -1% | . | .
O=[N+]([O-])c1ccc(C=NNC(=S)NN=Cc2ccc([N+](=O)[O-])cc2)cc1 | ? | . | 56µM* | 25µM* | ? | 14µM* | 19* | 43* | Pol kappa inh-2=17*
Cc1cc(C(=O)NNC(=O)/C=C/c2ccco2)c(C)o1 | 2.2µM* | . | ? | 22µM* | ? | 3.2µM* | ? | 17* | PGK validate=16µM*
O=[N+]([O-])c1cc(/C=N/n2c(-c3ccncc3)n[nH]c2=S)ccc1Cl | 50µM* | 2.5µM* | ? | ? | 50µM* | 13µM* | 17* | 43*
O=[N+]([O-])c1cc(/C=N/Nc2nc3ccccc3[nH]2)c(O)cc1O | 4.5µM* | 20µM* | ? | 40µM* | ? | 45µM* | ? | ?
COc1ccc(C(CC(=O)N2CCCCC2)c2c(OC)cc(OC)c3c(-c4ccccc4)cc(=O)oc23)cc1 (stereo unspecified) | 20µM* | 25µM* | -9%[11.6 µM] | 50µM* | -20% | 71µM* | 42* | ?
CC(=O)N1N=C(c2ccc(C)cc2)OC1c1ccc(Br)cc1 (stereo unspecified) | -5% | 5% | -7%[57.1 µM] | -15% | -11% | 62% | . | .

Compound activity as filed in PubChem BioAssay.
